Common to all, as to assay: DAPPL (digital affinity profiling via proximity ligation, sequencing); 10 mM Tris-HCl pH 7.5, 50 mM NaCl, 1 mM DTT, 4% glycerol, room temperature, 30 min; GST-TFs on glutathione beads, 16-mer random dsDNA library, 0.1% formaldehyde crosslink after washing; high values mean tight binding
One assay deals with T1, FEV (Homo sapiens, UniProt Q99581 1-238).
T1 sequence: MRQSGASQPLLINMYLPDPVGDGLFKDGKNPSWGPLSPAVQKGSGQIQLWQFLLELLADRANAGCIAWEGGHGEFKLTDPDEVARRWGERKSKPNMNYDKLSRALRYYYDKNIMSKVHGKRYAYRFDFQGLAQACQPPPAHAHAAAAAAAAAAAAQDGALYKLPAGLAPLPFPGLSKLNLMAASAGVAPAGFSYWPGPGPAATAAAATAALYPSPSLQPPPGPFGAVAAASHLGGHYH
Conditions: protein: recombinant; tags: N-terminal GST; dsDNA, one strand shown. The procedure, abridged:
(§1)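 Beads coated with glutathione captured GST-fused human transcription factors that had been expressed in yeast, and the factors were then given DNA barcodes and pooled with a tag-only sample. The pools were incubated with 200 nmole of a random double-stranded 16-mer DNA library in Tris/NaCl/DTT/glycerol buffer for 30 min at room temperature, washed, crosslinked with 0.1% formaldehyde and proximity-ligated with BsaI/T4 ligase at 37 °C for 1 h. PCR amplification and Illumina NextSeq500 sequencing came last. Binding signal is each hexamer's read frequency for a factor divided by its frequency for the tag-only sample.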

The next assay has as its target ETV5 (Homo sapiens, UniProt P41161 1-510). Conditions: protein: recombinant; tags: N-terminal GST; dsDNA, one strand shown. The procedure, abridged: as §1
Another assay concerns the target HSF1 (Homo sapiens, UniProt Q00613 1-529). To be noted: protein: recombinant; tags: N-terminal GST; chain copies: 3; dsDNA, one strand shown. The procedure, abridged: as §1
The target of another assay is T2, SPIC (Homo sapiens, UniProt Q8N5J4 1-248).
T2 sequence: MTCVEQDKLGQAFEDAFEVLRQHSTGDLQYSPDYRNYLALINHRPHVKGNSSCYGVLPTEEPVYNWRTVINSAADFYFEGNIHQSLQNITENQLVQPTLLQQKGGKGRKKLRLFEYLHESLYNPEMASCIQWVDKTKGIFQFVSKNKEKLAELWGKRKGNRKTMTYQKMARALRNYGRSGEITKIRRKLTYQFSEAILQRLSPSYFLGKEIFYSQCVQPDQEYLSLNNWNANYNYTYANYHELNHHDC
To be noted: protein: recombinant; tags: N-terminal GST; dsDNA, one strand shown. The procedure, abridged: as §1

Another assay has as its target ELF4 (Homo sapiens, UniProt Q99607 1-663). To be noted: protein: recombinant; tags: N-terminal GST; dsDNA, one strand shown. The procedure, abridged:
as §1

The next assay has as its target T3, ELK4 (Homo sapiens, UniProt P28324-2 1-405).
T3 sequence: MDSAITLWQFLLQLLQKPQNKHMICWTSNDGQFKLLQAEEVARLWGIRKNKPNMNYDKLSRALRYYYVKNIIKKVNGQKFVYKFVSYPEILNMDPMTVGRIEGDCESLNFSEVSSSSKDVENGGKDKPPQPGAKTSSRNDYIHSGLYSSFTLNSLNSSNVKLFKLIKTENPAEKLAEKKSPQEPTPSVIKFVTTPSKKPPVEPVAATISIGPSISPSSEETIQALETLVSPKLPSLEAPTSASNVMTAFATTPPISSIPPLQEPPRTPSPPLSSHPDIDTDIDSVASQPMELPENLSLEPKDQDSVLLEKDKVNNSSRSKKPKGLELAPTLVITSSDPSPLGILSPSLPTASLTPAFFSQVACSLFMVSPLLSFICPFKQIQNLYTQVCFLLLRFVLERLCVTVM
To be noted: protein: recombinant; tags: N-terminal GST; dsDNA, one strand shown. The procedure, abridged: as §1

In the next assay the target is T4, ETV2 (Homo sapiens, UniProt O00321 1-342).
T4 sequence: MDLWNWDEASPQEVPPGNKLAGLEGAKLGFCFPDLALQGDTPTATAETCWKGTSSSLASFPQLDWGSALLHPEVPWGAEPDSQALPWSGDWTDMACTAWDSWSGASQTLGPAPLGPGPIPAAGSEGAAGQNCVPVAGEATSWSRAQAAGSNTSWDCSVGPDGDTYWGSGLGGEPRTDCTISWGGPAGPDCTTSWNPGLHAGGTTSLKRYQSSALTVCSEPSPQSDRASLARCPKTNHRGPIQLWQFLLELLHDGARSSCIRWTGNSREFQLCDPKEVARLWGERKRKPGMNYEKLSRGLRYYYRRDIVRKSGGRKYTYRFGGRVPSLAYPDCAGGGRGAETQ
To be noted: protein: recombinant; tags: N-terminal GST; dsDNA, one strand shown. The gist of the method: as §1

Another assay has as its target T5, ELF3 (Homo sapiens, UniProt P78545 1-371).
T5 sequence: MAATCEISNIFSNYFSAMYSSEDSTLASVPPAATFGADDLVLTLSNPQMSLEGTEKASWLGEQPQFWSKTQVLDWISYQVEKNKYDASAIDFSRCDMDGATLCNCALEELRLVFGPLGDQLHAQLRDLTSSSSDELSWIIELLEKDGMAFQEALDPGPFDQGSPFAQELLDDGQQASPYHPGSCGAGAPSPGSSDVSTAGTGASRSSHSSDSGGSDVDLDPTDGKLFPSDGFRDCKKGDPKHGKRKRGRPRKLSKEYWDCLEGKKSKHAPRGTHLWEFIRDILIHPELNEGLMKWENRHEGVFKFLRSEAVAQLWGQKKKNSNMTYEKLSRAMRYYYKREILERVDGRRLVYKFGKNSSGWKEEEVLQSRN
Conditions: protein: recombinant; tags: N-terminal GST; dsDNA, one strand shown. The procedure, abridged: as §1

A further assay concerns the target CRX (Homo sapiens, UniProt O43186 1-299). Conditions: protein: recombinant; tags: N-terminal GST; dsDNA, one strand shown. The procedure, abridged:
as §1

The target in another assay is ETV1 (Homo sapiens, UniProt P50549 1-477). To be noted: protein: recombinant; tags: N-terminal GST; dsDNA, one strand shown. The procedure, abridged:
as §1

For another assay, the target named is T6, ERF (Homo sapiens, UniProt P50548 1-548).
T6 sequence: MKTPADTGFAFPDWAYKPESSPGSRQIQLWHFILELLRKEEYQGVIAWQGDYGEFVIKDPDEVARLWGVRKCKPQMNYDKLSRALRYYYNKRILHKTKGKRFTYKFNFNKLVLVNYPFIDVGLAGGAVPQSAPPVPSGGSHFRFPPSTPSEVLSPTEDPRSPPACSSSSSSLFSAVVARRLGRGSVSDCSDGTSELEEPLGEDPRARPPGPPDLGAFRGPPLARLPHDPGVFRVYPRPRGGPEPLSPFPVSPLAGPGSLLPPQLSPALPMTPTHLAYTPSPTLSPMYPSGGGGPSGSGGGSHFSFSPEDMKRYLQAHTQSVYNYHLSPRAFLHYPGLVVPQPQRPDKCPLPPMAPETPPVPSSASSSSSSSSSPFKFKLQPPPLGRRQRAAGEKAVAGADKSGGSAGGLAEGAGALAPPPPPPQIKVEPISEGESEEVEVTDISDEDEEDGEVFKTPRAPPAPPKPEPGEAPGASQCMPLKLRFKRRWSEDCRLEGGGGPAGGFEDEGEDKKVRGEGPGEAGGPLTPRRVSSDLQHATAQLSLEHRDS
To be noted: protein: recombinant; tags: N-terminal GST; dsDNA, one strand shown. The procedure, abridged:
as §1

Another assay concerns the target T7, ETV3L (Homo sapiens, UniProt Q6ZN32 1-361).
T7 sequence: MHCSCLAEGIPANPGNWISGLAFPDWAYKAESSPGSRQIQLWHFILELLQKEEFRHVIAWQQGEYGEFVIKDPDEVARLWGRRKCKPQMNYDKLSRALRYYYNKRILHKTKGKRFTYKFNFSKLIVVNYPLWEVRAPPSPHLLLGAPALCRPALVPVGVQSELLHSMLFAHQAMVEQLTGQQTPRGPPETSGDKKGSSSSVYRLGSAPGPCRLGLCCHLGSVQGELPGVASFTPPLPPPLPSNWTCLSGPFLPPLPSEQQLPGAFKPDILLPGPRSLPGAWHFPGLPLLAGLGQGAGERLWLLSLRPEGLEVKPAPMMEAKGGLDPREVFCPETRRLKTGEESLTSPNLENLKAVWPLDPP
Conditions: protein: recombinant; tags: N-terminal GST; dsDNA, one strand shown. The gist of the method:
as §1

The target of a further assay is T8, ETS2 (Homo sapiens, UniProt P15036 1-469).
T8 sequence: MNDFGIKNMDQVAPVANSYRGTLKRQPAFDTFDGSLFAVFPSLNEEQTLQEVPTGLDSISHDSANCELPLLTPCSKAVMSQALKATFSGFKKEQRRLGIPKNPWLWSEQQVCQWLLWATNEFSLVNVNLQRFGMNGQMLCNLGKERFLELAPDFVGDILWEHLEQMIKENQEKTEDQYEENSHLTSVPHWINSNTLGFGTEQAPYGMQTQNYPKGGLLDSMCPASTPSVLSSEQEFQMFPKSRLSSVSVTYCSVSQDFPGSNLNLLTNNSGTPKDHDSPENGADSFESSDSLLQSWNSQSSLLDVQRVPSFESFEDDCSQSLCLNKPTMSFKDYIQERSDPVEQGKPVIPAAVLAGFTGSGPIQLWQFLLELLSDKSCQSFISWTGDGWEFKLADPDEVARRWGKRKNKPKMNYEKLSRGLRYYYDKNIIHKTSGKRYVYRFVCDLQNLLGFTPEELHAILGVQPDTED
To be noted: protein: recombinant; tags: N-terminal GST; dsDNA, one strand shown. The gist of the method: as §1

In a further assay the target is T9, SPDEF (Homo sapiens, UniProt O95238 1-335).
T9 sequence: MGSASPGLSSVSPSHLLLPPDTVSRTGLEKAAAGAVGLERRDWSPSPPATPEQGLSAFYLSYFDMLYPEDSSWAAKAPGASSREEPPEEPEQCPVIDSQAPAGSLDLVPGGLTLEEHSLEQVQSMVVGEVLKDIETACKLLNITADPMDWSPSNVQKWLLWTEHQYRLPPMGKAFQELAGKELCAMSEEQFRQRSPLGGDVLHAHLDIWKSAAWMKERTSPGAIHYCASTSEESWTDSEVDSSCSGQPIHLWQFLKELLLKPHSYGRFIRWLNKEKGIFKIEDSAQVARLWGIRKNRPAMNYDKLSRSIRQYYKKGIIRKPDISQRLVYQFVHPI
To be noted: protein: recombinant; tags: N-terminal GST; dsDNA, one strand shown. The gist of the method:
as §1

The target in a further assay is T10, ETV7 (Homo sapiens, UniProt Q9Y603 1-341).
T10 sequence: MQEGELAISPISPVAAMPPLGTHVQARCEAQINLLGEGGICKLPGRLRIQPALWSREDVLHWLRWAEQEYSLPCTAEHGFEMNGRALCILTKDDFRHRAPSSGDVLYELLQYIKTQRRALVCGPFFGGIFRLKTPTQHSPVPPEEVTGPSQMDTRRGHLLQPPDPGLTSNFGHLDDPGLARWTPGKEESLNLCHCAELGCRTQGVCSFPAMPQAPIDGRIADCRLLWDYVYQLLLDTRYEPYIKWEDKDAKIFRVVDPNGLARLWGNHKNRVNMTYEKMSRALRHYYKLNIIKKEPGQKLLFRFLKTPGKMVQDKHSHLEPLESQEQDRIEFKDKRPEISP
To be noted: protein: recombinant; tags: N-terminal GST; dsDNA, one strand shown. The procedure, abridged: as §1

The next assay concerns the target T11, ELF5 (Homo sapiens, UniProt Q9UKW6-2 1-255).
T11 sequence: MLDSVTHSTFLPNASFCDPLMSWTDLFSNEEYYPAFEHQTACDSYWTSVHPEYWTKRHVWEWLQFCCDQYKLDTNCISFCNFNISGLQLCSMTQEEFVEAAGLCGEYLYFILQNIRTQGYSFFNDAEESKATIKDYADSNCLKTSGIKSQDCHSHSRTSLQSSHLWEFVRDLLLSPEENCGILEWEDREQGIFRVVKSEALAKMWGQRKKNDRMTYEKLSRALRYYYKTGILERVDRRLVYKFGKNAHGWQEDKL
To be noted: protein: recombinant; tags: N-terminal GST; dsDNA, one strand shown. The gist of the method: as §1

The next assay concerns the target T12, ETV3 (Homo sapiens, UniProt P41162-2 1-143).
T12 sequence: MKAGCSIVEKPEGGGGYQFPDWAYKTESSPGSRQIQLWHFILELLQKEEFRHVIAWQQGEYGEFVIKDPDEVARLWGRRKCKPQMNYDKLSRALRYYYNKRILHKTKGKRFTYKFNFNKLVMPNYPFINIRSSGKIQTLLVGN
Conditions: protein: recombinant; tags: N-terminal GST; dsDNA, one strand shown. The procedure, abridged: as §1

For the next assay, the target named is ETV6 (Homo sapiens, UniProt P41212 1-452). Conditions: protein: recombinant; tags: N-terminal GST; dsDNA, one strand shown. The procedure, abridged:
as §1

HSF1, sequence (Q00613 whole entry): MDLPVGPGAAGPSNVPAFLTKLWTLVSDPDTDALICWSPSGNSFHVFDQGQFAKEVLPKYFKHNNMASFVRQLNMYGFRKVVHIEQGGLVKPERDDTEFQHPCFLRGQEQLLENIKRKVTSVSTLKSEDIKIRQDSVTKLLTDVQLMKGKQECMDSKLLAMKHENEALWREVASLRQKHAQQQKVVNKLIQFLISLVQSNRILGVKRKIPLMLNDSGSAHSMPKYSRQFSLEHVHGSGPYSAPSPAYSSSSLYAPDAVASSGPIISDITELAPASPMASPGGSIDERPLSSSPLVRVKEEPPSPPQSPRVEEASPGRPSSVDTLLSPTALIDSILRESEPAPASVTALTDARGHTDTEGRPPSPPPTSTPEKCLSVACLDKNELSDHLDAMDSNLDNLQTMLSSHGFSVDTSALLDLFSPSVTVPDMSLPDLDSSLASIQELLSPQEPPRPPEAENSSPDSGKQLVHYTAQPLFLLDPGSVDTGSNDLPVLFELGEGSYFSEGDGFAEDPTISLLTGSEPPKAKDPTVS
ETV6, sequence (P41212 whole entry): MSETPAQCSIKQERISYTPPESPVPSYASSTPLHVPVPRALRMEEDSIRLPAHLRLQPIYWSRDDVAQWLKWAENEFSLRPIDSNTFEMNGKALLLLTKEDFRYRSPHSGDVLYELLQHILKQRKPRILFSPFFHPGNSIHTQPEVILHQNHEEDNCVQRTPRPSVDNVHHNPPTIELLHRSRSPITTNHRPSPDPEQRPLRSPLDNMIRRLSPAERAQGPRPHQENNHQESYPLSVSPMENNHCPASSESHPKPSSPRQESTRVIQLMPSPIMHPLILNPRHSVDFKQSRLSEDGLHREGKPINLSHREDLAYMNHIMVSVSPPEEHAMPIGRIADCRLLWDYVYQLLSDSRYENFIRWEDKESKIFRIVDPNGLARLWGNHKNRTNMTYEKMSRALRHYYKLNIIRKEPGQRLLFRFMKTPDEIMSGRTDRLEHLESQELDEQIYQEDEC
CRX, sequence (O43186 whole entry): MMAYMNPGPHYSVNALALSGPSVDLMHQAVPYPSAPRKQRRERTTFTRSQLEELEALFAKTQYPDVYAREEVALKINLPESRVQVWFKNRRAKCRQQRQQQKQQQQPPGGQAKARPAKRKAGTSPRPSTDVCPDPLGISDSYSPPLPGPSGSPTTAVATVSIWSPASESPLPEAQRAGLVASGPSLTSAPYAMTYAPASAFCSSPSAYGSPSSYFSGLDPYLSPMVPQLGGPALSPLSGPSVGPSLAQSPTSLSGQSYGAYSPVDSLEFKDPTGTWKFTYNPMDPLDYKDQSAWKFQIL
ETV5, sequence (P41161 whole entry): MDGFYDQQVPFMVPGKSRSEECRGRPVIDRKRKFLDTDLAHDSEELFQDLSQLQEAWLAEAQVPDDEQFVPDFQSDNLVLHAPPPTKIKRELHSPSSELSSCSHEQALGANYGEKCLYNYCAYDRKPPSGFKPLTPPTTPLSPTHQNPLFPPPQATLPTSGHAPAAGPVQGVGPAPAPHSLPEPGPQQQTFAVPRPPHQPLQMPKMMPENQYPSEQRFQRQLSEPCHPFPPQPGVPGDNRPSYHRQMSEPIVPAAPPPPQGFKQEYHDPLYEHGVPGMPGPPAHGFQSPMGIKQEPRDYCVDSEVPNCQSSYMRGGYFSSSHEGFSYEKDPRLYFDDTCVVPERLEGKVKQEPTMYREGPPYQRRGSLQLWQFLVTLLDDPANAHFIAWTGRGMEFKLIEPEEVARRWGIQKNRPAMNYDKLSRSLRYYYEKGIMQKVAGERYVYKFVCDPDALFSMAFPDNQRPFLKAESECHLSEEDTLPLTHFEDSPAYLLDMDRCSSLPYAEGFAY
ETV1, sequence (P50549 whole entry): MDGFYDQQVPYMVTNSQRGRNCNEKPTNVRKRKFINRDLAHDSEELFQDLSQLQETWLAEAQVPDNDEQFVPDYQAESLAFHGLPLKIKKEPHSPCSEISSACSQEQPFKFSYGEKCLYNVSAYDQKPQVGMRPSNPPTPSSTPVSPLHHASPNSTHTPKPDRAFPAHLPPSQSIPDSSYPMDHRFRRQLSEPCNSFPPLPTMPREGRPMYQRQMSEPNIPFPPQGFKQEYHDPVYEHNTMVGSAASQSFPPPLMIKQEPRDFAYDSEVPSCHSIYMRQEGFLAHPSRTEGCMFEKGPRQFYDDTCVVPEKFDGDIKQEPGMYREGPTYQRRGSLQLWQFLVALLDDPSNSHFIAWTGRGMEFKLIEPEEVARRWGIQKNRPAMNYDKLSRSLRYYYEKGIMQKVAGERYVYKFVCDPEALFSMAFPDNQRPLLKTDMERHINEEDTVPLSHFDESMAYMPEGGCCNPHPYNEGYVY
ELF4, sequence (Q99607 whole entry): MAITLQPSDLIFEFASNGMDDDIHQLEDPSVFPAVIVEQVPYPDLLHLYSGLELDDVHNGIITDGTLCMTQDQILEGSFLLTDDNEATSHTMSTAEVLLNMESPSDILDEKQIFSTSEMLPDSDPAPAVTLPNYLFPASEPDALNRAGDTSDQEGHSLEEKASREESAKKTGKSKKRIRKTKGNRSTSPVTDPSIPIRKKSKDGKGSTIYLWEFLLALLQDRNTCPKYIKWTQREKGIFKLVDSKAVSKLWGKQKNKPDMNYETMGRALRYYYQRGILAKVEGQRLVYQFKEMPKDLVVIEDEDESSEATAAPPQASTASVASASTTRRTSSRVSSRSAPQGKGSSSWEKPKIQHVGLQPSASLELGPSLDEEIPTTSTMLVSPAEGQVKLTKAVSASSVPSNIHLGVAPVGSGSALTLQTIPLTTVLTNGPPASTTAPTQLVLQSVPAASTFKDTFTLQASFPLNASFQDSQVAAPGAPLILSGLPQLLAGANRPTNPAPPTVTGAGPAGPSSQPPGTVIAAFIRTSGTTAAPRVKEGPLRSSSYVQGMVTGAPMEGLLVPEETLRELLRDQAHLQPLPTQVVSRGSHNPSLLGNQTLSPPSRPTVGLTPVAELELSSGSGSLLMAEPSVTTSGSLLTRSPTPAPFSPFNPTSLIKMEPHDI

Consider AGCACT, for which the binding signal with FEV was 1.51 fold enrichment (6-mer frequency, TF over GST control); in the assay with ETV5 it was 1.37 fold enrichment (6-mer frequency, TF over GST control); with HSF1 it was 1.19 fold enrichment (6-mer frequency, TF over GST control); with SPIC, 1.32 fold enrichment (6-mer frequency, TF over GST control); with ELF4 it was 1.44 fold enrichment (6-mer frequency, TF over GST control); in the assay with ELK4, 1.31 fold enrichment (6-mer frequency, TF over GST control). For the same sequence, the binding signal in the assay with ETV2 was 1.46 fold enrichment (6-mer frequency, TF over GST control); with ELF3, 1.26 fold enrichment (6-mer frequency, TF over GST control); in the assay with CRX, 1.18 fold enrichment (6-mer frequency, TF over GST control); with ETV1 it was 1.36 fold enrichment (6-mer frequency, TF over GST control); in the assay with ERF, 1.44 fold enrichment (6-mer frequency, TF over GST control); in the assay with ETV3L, 1.42 fold enrichment (6-mer frequency, TF over GST control). Further, the binding signal in the assay with ETS2 was 1.43 fold enrichment (6-mer frequency, TF over GST control); in the assay with SPDEF it was 1.4 fold enrichment (6-mer frequency, TF over GST control); with ETV7, 1.43 fold enrichment (6-mer frequency, TF over GST control); with ELF5 it was 1.52 fold enrichment (6-mer frequency, TF over GST control); with ETV3, 1.39 fold enrichment (6-mer frequency, TF over GST control); with ETV6, 1.44 fold enrichment (6-mer frequency, TF over GST control).
